Here are results for four compounds from PubChem BioAssay (EPA / NIEHS).

The source made the active and inactive calls. The calls were made as follows: active = hit-call score of the fitted dose curve at least 0.9, where 1 is the maximum; inactive = score below 0.9.

Read-out in assay [1]: Human Leukocyte Antigen - DR isotype (HLADR), HLA-DRA (gene 3122)
Kind of assay: BSK_3C_HLADR: BioMAP Diversity Plus: 3C Assay for Human Leukocyte Antigen - DR isotype (HLADR) Biomarker Activity (AID 2283019).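 As to outcome: ELISA of cell-surface HLA-DR on HUVEC 24 h after dosing.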 The note with it: primary human endothelial cells (HUVEC); actives raise or lower the signal. The essentials:
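ELISA readout of surface HLA-DR on human umbilical vein endothelium, taken 24 h after chemical treatment. Gain- and loss-of-signal were both fitted relative to DMSO.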

Assay [2] is described as follows: BSK_3C_Vis: BioMAP Diversity Plus: 3C Assay for Morphology Visualization (AID 2283025).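 Also: fitted both ways so gain or loss versus DMSO counts.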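 As to AC50: light microscopy image of cell morphology used as background control.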 Particulars: primary human endothelial cells (HUVEC). Summed up:
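Chemicals were added to primary human umbilical vein endothelium, cells were incubated 24 h, and morphology was then visualized by light microscopy. Gain or loss of signal was fitted bidirectionally relative to DMSO.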

Read-out in assay [3]: Human Leukocyte Antigen - DR isotype (HLADR), HLA-DRA (gene 3122)
Put plainly: BSK_BE3C_HLADR: BioMAP Diversity Plus: BE3C Assay for Human Leukocyte Antigen - DR isotype (HLADR) Biomarker Activity (AID 2283032). Particulars: primary human bronchial epithelial cells; actives raise or lower the signal. Summed up: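 ELISA read-out of HLA-DR on human lung bronchial epithelial primary cells, measured 24 h post-dosing. Both increases and decreases were scored relative to DMSO vehicle.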

Read-out in assay [4]: Interleukin-8 (IL8), CXCL8 (gene 3576)
Put plainly: BSK_CASM3C_IL8: BioMAP Diversity Plus: CASM3C Assay for Interleukin-8 (IL8) Biomarker Activity (AID 2283042).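 Also: IL-8 protein level quantified by ELISA.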 Particulars: primary human coronary artery smooth muscle cells; actives raise or lower the signal.

Read-out in assay [5]: Monokine induced gamma interferon (MIG), CXCL9 (gene 4283)
Kind of assay: BSK_CASM3C_MIG: BioMAP Diversity Plus: CASM3C Assay for Monokine induced gamma interferon (MIG) Biomarker Activity (AID 2283048).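 Also: MIG protein level measured by ELISA.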 Particulars: primary human coronary artery smooth muscle cells; actives raise or lower the signal.

Read-out in assay [6]: Urokinase-type plasminogen activator receptor (uPAR), PLAUR (gene 5329)
Kind of assay: BSK_CASM3C_uPAR: BioMAP Diversity Plus: CASM3C Assay for Urokinase-type plasminogen activator receptor (uPAR) Biomarker Activity (AID 2283054).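 Also: cell-surface uPAR protein level quantified by ELISA.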 The note with it: primary human coronary artery smooth muscle cells; actives raise or lower the signal.

Read-out in assay [7]: Intercellular Adhesion Molecule 1 (ICAM1), ICAM1 (gene 3383)
Kind of assay: BSK_KF3CT_ICAM1: BioMAP Diversity Plus: KF3CT Assay for Intercellular Adhesion Molecule 1 (ICAM1) Biomarker Activity (AID 2283067). The note with it: primary human keratinocytes with fibroblasts; actives raise or lower the signal. Summed up:
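ICAM-1 levels are measured by ELISA 24 h after dosing a primary human co-culture of keratinocytes and foreskin fibroblasts. Activity in either direction is fitted relative to DMSO vehicle.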

Read-out in assay [8]: Macrophage colony-stimulating factor (MCSF), CSF1 (gene 1435)
Kind of assay: BSK_LPS_MCSF: BioMAP Diversity Plus: LPS Assay for Macrophage colony-stimulating factor (MCSF) Biomarker Activity (AID 2283083). The note with it: primary human HUVEC with PBMC; actives raise or lower the signal. Summed up:
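ELISA readout of M-CSF after 24 h compound exposure in a human endothelial/PBMC co-culture. Activity, in either direction, is fitted relative to DMSO vehicle.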

Read-out in assay [9]: Tissue Factor, F3 (gene 2152)
Put plainly: BSK_LPS_TissueFactor: BioMAP Diversity Plus: LPS Assay for Tissue Factor Biomarker Activity (AID 2283084). The note with it: primary human HUVEC with PBMC; actives raise or lower the signal. Summed up:
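ELISA signal for cell-surface Tissue Factor (CD142) was read 24 h after compound dosing of an LPS-stimulated human endothelial–PBMC primary co-culture. Gain or loss of signal was scored relative to DMSO.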

Read-out in assay [10]: Vascular cell adhesion molecule 1 (VCAM1), VCAM1 (gene 7412)
Put plainly: BSK_LPS_VCAM1: BioMAP Diversity Plus: LPS Assay for Vascular cell adhesion molecule 1 (VCAM1) Biomarker Activity (AID 2283086). Particulars: primary human HUVEC with PBMC; actives raise or lower the signal. The essentials: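 HUVEC + PBMC co-culture, LPS system; compound 24 h; VCAM-1 by ELISA; bidirectional fit vs DMSO control; parallel SRB (0.1%, TCA-fixed, 560 nm) for cytotoxicity.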

Read-out in the next assay: CD40, CD40 (gene 958)
Put plainly: BSK_SAg_CD40: BioMAP Diversity Plus: SAg Assay for CD40 Biomarker Activity (AID 2283088). Particulars: primary human HUVEC with PBMC; actives raise or lower the signal. The essentials: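 Compounds were dosed onto a human primary endothelial–PBMC co-culture, and after 24 h CD40 was quantified by ELISA using a fluorescence signal. Activity in either direction was fitted relative to DMSO.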

Read-out in assay [11]: Monocyte Chemoattractant Protein-1 (MCP1), CCL2 (gene 6347)
Kind of assay: BSK_SAg_MCP1: BioMAP Diversity Plus: SAg Assay for Monocyte Chemoattractant Protein-1 (MCP1) Biomarker Activity (AID 2283090). Particulars: primary human HUVEC with PBMC; actives raise or lower the signal. Summed up: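 MCP-1 levels in the endothelial–PBMC SAg co-culture were quantified by ELISA at 24 h post-dosing; both increases and decreases versus DMSO scored. Cytotoxicity monitored by SRB total protein in parallel cultures.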

Read-out in assay [12]: Monokine induced gamma interferon (MIG), CXCL9 (gene 4283)
Put plainly: BSK_SAg_MIG: BioMAP Diversity Plus: SAg Assay for Monokine induced gamma interferon (MIG) Biomarker Activity (AID 2283092). Particulars: primary human HUVEC with PBMC; actives raise or lower the signal. Summed up:
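Endothelial cells and PBMC were co-cultured, exposed to test chemicals, and sampled 24 h later. MIG was measured by ELISA, and responses were fitted in both directions relative to DMSO.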

Read-out in assay [13]: Interleukin-8 (IL8), CXCL8 (gene 3576)
Put plainly: BSK_SAg_IL8: BioMAP Diversity Plus: SAg Assay for Interleukin-8 (IL8) Biomarker Activity (AID 2283094). The note with it: primary human HUVEC with PBMC; actives raise or lower the signal. Summed up:
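ELISA read-out of IL-8 in a primary human vascular co-culture (umbilical vein endothelium plus PBMC), taken 24 h after compound addition. Values derive from bidirectional fits against DMSO negative controls.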

The nature of assay [14]: BSK_SAg_Proliferation: Cell Proliferation Assessment in the BioMAP Diversity Plus: SAg Assay (AID 2283095).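 Also: relative cell number as total protein by SRB absorbance in sub-confluent culture.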 Particulars: primary human HUVEC with PBMC. Summed up: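 Cells (endothelium plus PBMC, human primary) were dosed with chemical, cultured 96 h, fixed in 10% TCA and stained with 0.1% SRB. Absorbance at 560 nm gave relative protein, fitted bidirectionally relative to DMSO.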

Assay [15] can be described thus: BSK_BT_Bcell_Proliferation: Viability Assessment in the BioMAP Diversity Plus: BT Assay for B cell Proliferation (AID 2284227). Particulars: primary human B cells with PBMC. Summed up: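 Read-out is absorbance at 560 nm from sulforhodamine B staining of total protein, reflecting relative cell numbers in a human B cell and PBMC co-culture after 72 h of chemical exposure. Values were referenced to DMSO.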

Read-out in assay [16]: Interleukin 17A (IL17A), IL17A (gene 3605)
Kind of assay: BSK_BT_xIL17A: BioMAP Diversity Plus: BT Assay for Interleukin 17A (IL17A) Biomarker Activity (AID 2284229). The note with it: primary human B cells with PBMC. The essentials: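 Secreted IL-17A was the measured endpoint, read by Luminex xMAP multiplex in supernatants of a human B cell/PBMC co-culture harvested 24 h after chemical dosing. Signal increase relative to DMSO defined activity.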

Read-out in assay [17]: Collagen III, COL3A1 (gene 1281)
Kind of assay: BSK_MyoF_CollagenIII: BioMAP Diversity Plus: MyoF Assay for Collagen III Biomarker Activity (AID 2284239). The note with it: primary human lung fibroblasts. Summed up:
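ELISA read-out of collagen III from human lung fibroblasts after 24 h of chemical treatment. The DMSO control served as negative control and baseline, with values fitted in the positive direction.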

Read-out in assay [18]: Interleukin 2 (IL2), IL2 (gene 3558)
Kind of assay: BSK_BT_xIL2: BioMAP Diversity Plus: BT Assay for Interleukin 2 (IL2) Biomarker Activity (AID 2284245). The note with it: primary human B cells with PBMC. Summed up:
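B cell + PBMC co-culture (human primary), compound added, 24 h incubation; secreted IL-2 measured multiplexed on Luminex xMAP; gain-of-signal fit vs DMSO.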

Read-out in assay [19]: Matrix Metallopeptidase 1 (MMP1), MMP1 (gene 4312)
Put plainly: BSK_MyoF_MMP1: BioMAP Diversity Plus: MyoF Assay for Matrix Metallopeptidase 1 (MMP1) Biomarker Activity (AID 2284268). Particulars: primary human lung fibroblasts. The essentials: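 Lung fibroblast cultures were dosed with test chemicals and, after 24 h, MMP1 levels were measured by ELISA; responses were referenced to DMSO and analysed for increases.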

In the case of `Oc1cc(Cl)ccc1Cl`, the outcome in assay [1], in assay [2], in assay [3], in [4], in [5] and in assay [6] was inactive. For the same compound, the outcome in assay [7] is “inactive”; in assay [8] it was “inactive”; in assay [9], “inactive”; in [10], “inactive”; in the assay with CD40, CD40 (gene 958), “inactive”; in assay [11], “inactive”. Also, the outcome in [12], in assay [13], in [14], in [15], in [16] and in assay [17] was inactive. Further, the outcome in assay [18] and in assay [19] was inactive.
`O=P1(NCCCl)OCCCN1CCCl` (stereo not drawn): the result in assay [1], in [2], in assay [3], in [4], in [5] and in [6] was inactive. Moreover, the outcome in assay [7] was “inactive”; in assay [8], “inactive”; in assay [9], “inactive”; in assay [10], “inactive”; with CD40, CD40 (gene 958), “inactive”; in assay [11] it was “inactive”. In addition, the outcome in [12], in assay [13], in assay [14], in [15], in assay [16] and in [17] was inactive. Besides, the outcome in [18] and in assay [19] was inactive.
Regarding `CC(C)(c1cc(Cl)c(O)c(Cl)c1)c1cc(Cl)c(O)c(Cl)c1`, the AC50 in assay [1] was 10.2 µM (active); in [2], 39.6 µM (active); in assay [3] it was 9.27 µM (active); in assay [5] it was 32.9 µM (active); in [6], 32.5 µM (active); in assay [7], 7.95 µM (active). Moreover, the AC50 in assay [8] was 17.2 µM (active); in assay [9], 31.3 µM (active); in assay [10], 29.8 µM (active); in assay [11], 31.9 µM (active); in assay [13] it was 31 µM (active); in assay [14], 25.9 µM (active). Moreover, the AC50 in [17] was 9.8 µM (active). Also, the outcome in [4], in assay [15], in [16], in assay [18] and in assay [19] was inactive.
Regarding `CC(C)CCCCCCCOP(=O)(Oc1ccccc1)Oc1ccccc1`, the AC50 is 6.74 µM (active) in [1]; 5.61 µM (active) in assay [2]; 13.9 µM (active) in assay [3]; 15.3 µM (active) in [8]; 31 µM (active) in assay [9]; 27.8 µM (active) in assay [10]. Further, the AC50 with CD40, CD40 (gene 958) is 26.2 µM (active); in assay [11], 20 µM (active); in assay [12] it was 35 µM (active); in assay [13] it was 11.9 µM (active); in assay [14] it was 15.8 µM (active); in [15] it was 29.5 µM (active). The AC50 is 19.5 µM (active) in assay [16], 8.98 µM (active) in assay [17], 26.4 µM (active) in assay [18] and 5.17 µM (active) in assay [19]. The outcome in assay [4], in assay [5], in assay [6] and in assay [7] was inactive.
